Source: PMC5540273 (PLoS ONE, 2017)

Columns and labels:
Conditions in all cases: concentration: 1 μM, replicates: in singlicate; n = 1
PLK2 = test system: PLK2
PLK3 = test system: PLK3
PLK4 = test system: PLK4
PRKCD = test system: PRKCD
PRKCE = test system: PRKCE
PRKCH = test system: PRKCH
PRKCI = test system: PRKCI
PRKCQ = test system: PRKCQ
PRKD1 = test system: PRKD1
PRKD2 = test system: PRKD2
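Further: KINOMEscan kinase panel screen.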

SMILES | %Inh (PLK2) | %Inh (PLK3) | %Inh (PLK4) | %Inh (PRKCD) | %Inh (PRKCE) | %Inh (PRKCH) | %Inh (PRKCI) | %Inh (PRKCQ) | %Inh (PRKD1) | %Inh (PRKD2)
COc1cc(Nc2nccc(N3CCC(NC(=O)Nc4cccc(C(C)=O)c4)C3)n2)cc(OC)c1OC (stereo not shown) [GSK1379753] | 0% | 0% | 54% | 5% | 0% | 0% | 25% | 0% | 0% | 0%
COc1cc(Nc2nccc(-c3c(-c4cccc(NC(=O)c5c(F)cccc5F)c4)nn4ncccc34)n2)cc(OC)c1OC [GSK327238] | 68% | 92.7% | 44% | 79% | 14% | 67% | 9% | 90.2% | 6% | 14%
O=C(Nc1cccc(-c2nn3ccccc3c2-c2ccnc(Nc3cccc(C(F)(F)F)c3)n2)c1)c1c(F)cccc1F [GSK292658] | 0% | 0% | 3% | 0% | 0% | 17% | 9% | 20% | 0% | 0%
CNC(=O)c1ccccc1Nc1nc(Nc2ccc(N3CCOCC3)cc2)ncc1Cl.Cl [GSK1576028] | 81% | 85% | 100% | 24% | 64% | 0% | 11% | 84% | 0% | 17%
CCCCc1nn2ncccc2c1-c1ccnc(Nc2ccc(N3CCN(C)CC3)cc2)n1 [GW684941] | 0% | 0% | 74% | 0% | 14% | 0% | 17% | 0% | 63% | 55%
Cl.Cl.NCC(NC(=O)c1cc(-c2ccccc2)c(-c2ccnc3[nH]ccc23)s1)c1ccccc1 (stereo not shown) [GSK1321561] | 30% | 0% | 4% | 98% | 69% | 86% | 37% | 49% | 38% | 8%
COc1cccc(NC(=O)NC2CCN(c3ccnc(Nc4cc(OC)c(OC)c(OC)c4)n3)C2)c1 (stereo not shown) [GSK1379763] | 0% | 12% | 48% | 0% | 14% | 0% | 0% | 0% | 0% | 0%
CCS(=O)(=O)c1ccc(OC)c(Nc2nccc(-c3c(-c4cccc(NC(=O)c5c(F)cccc5F)c4)nn4ncccc34)n2)c1 [GSK326180] | 0% | 5% | 16% | 0% | 12% | 18% | 16% | 27% | 0% | 9%
O=C(Nc1n[nH]c2cc(-c3ccoc3)ccc12)C1CC1 [SB-738481] | 3% | 12% | 10% | 4% | 12% | 0% | 0% | 0% | 0% | 0%
COc1cc(Nc2ncc3c(C)nc(-c4cc5ccccc5[nH]4)n3n2)cc(OC)c1OC [GW869516] | 23% | 24% | 0% | 43% | 0% | 0% | 45% | 0% | 0% | 0%
CC(=O)N1CCN(c2ccc(Nc3nccc(-c4sc(C(C)C)nc4-c4cccc(NS(=O)(=O)c5cccc(Cl)c5)c4)n3)cn2)CC1 [GSK1660437] | 5% | 0% | 99.8% | 1% | 0% | 19% | 13% | 13% | 89% | 95.3%
Nc1ncnc2c1nc(-c1ccccc1)n2-c1ccccc1 [SKF-97293] | 38% | 16% | 26% | 14% | 35% | 9% | 13% | 0% | 5% | 0%
Cc1ccc(C)c(NC(=O)NC2CCN(c3ccnc(Nc4ccc(F)cc4)n3)C2)c1 (stereo not shown) [GSK1379720] | 0% | 0% | 0% | 0% | 15% | 0% | 13% | 0% | 0% | 0%
O=c1[nH]cc(-c2ccc(N3CCOCC3)cc2)c2sc(-c3cn[nH]c3)cc12 [GSK2276055] | 18% | 0% | 17% | 0% | 0% | 0% | 17% | 21% | 0% | 30%
O=C(Nc1cccc(-c2nn3ncccc3c2-c2ccnc(Nc3ccccc3)n2)c1)c1c(F)cccc1F [GSK198271] | 55% | 82% | 1% | 0% | 8% | 16% | 9% | 48% | 27% | 20%
COc1cc2c(cc1OCCN1CCNCC1)ncc1c3ccc(C#N)cc3[nH]c21 | 22% | 20% | 32% | 0% | 19% | 0% | 24% | 0% | 0% | 0%
